TGFb inhibitor: TGF-b pathway inhibition. HepG2 CAGA-GFP TGF-b/SMAD3 reporter, GFP fluorescence, 18 h; TGF-beta stimulated, 500 pg/mL final. Potency, µM (highest dose often 46.1 µM), hits mostly inhibitors. 1.2% of 410,000 active; further: nearly all actives have a fitted effect of over 65% in size
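HEPG2 CAGA-GFP, 1000 cells/well; 2 h settle, 37 C; cpd via pin tool; TGF-b 500 pg/mL final; 18 h, 37 C; GFP imaging ex488/em500-530; %Activity normalised to -TGF-b and +DMSO controls; CRC fit, curve class.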
HepG2 viability: counter-screen for TGF-b inhibitors: cytotoxicity in HepG2 cells; HepG2 CAGA-GFP viability, ATP luminescence, 18 h; AID 588856; Potency, µM (doses to about 46.1 µM), usual class: cytotoxic; 0.76% of 410,000 active
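CellTiter-Glo luminescence gave cytotoxicity after 18 hours at 37 degrees C. The cells were HepG2 CAGA-GFP in 1% FBS DMEM, stimulated with 500 pg/mL TGF-beta after compound addition. %Activity was normalised to no-cell wells (complete cell-killing) and DMSO (no toxicity), and curves were fitted and classified.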
Nrf2 activator: activates Nrf2 signaling; AREc32 ARE-luciferase reporter (MCF7-derived line), luminescence, 24 h; Potency, µM (series often up to 46.1 µM), actives largely listed as activators; 0.31% of 410,000 active; further: nearly all actives have a fitted effect of over 65% in size
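AREc32 cells carrying an ARE-driven firefly luciferase, 1000 cells/well in OPTI-MEM with 5% FBS, dosed after overnight attachment and incubated 24 hr at 37 deg C. Steady-Glo luminescence read after 30 min at RT.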
A549 viability: counter-screen for Nrf2 inhibitors: cytotoxicity in A549 cells; 0.16% of 390,000 active; A549 ARE-Fluc cells, CellTiter-Fluor viability, 18-24 h; AID 504648; Potency, µM (highest dose often 46 µM), actives largely listed as inhibitors
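A549 ARE_Fluc cells in 5% FBS OPTI-MEM were exposed to compounds in concentration-response for 18-24 h at 37 deg C. Viability was read by CellTiter-Fluor fluorescence (Ex 405/Em 525) after 30 min, before the luciferase read.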
Nrf2 inh: Nrf2 pathway inhibition | A549 ARE-Fluc reporter, luciferase luminescence, 18-24 h | Potency, µM (highest dose often 46 µM), usual class: inhibitors | 2.1% of 360,000 active; further: nearly all actives have a fitted effect of over 60% in size
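Cells were seeded and rested 2 h, then exposed to compounds for 18-24 h. CellTiter-Fluor was read first as a viability measure. BugLite was added 15 min before the final luminescent read of ARE-luciferase activity in A549 cells.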
Of the large screens only hits and unclear results are named; the others gave an inactive call; ! = a repeat was not active. Rows were chosen to be rich in hits. Some 3.6% of all compounds tested hit in one or more screens of this group. The call rests on the fitted dose curve; in most records, active means well fitted curve in the direction sought with a large enough effect; inconclusive means small, poorly fitted or top-dose-only effect, or another doubt; inactive means no such curve, though single readings can be large; an effect the other way counts as inactive or inconclusive.

O=C1C=CC(=O)N1c1cccc(-c2ccccc2)c1	TGFb inhibitor 11µM
COc1ccc(-c2noc(C3CCCN(C(=O)c4ccccc4C)C3)n2)cc1 (stereo unspecified)	Nrf2 inh inconclusive
Cc1ccc(S(=O)(=O)c2cc3c(=O)n4ccccc4nc3n(Cc3ccco3)c2=N)cc1C	none
O=C(Cc1c[nH]c2ccccc12)N/N=C/c1ccccc1O	TGFb inhibitor inconclusive
CC(=O)NN1C(=O)/C(=C/c2ccc(Br)o2)SC1=S	Nrf2 activator inconclusive, A549 viability inconclusive, Nrf2 inh inconclusive
O=C(Nc1ccc2c(c1)OCO2)N1CCN(c2cccc(C(F)(F)F)c2)CC1	TGFb inhibitor inconclusive, Nrf2 inh 23µM
Cc1ccccc1C(=O)N1CCN(c2ccc(NC(=O)c3ccc4c(c3)OCCO4)cc2)CC1	Nrf2 inh 21µM
O=C1CCCC(O)=C1C(C#Cc1ccccc1)C1=C(O)CCCC1=O	TGFb inhibitor inconclusive, HepG2 viability 15.8µM, Nrf2 activator inconclusive
CCN(C1=NS(=O)(=O)c2ccccc21)N(CC)S(=O)(=O)c1ccc(C)cc1	Nrf2 inh inconclusive
COc1ccc(CCNC(=O)c2coc(=O)c(Br)c2)cc1	TGFb inhibitor 17.8µM, HepG2 viability 12.6µM, Nrf2 inh inconclusive
O=C(NCc1ccncc1)c1ccc(Br)cc1	none
CN(C)S(=O)(=O)c1cccc(C(=O)NC2CCCc3ccccc32)c1 (stereo unspecified)	none
c1ccc(CNc2nc(NCc3ccccc3)c3ccccc3n2)cc1	TGFb inhibitor inconclusive, A549 viability inconclusive
Cc1ccccc1NS(=O)(=O)c1cc2c3c(c1)C(C)C(=O)N3CCC2 (stereo unspecified)	none
CC(C)(C)NC(=O)C(c1ccncc1)N(Cc1cccs1)C(=O)Cn1nnc(-c2cccs2)n1 (stereo unspecified)	none
COc1cccc(-c2noc(COc3ccccc3Cl)n2)c1	Nrf2 inh inconclusive
CCN1CCN(Cc2ccc(NC(=O)c3cc(NC(=O)c4cc5cccc(OC)c5o4)cc(OC)c3)cc2C(F)(F)F)CC1	TGFb inhibitor inconclusive, HepG2 viability 18µM!
Cc1noc(C)c1COC(=O)c1ccccc1Oc1ccccc1	none
Cc1ccc(C(=O)NNC(=O)CSc2nnc3c(n2)[nH]c2ccc(C)cc23)cc1	Nrf2 inh inconclusive
CC(=O)NN1C(=O)/C(=C\c2ccc(Br)o2)SC1=S	Nrf2 activator 16µM
O=C(CSc1nnc(NC(=O)c2ccc(F)cc2)s1)NC1CC1	Nrf2 inh inconclusive
Cc1cc(C)n(CCNC(=O)c2cc(COc3ccc4ncccc4c3)on2)n1	Nrf2 inh inconclusive
CCOc1ccc(-c2n[nH]c3c2C(c2cccs2)N(c2ccc(Br)cc2)C3=O)cc1 (stereo unspecified)	TGFb inhibitor 6.3µM, Nrf2 inh 23µM
Cc1cccc(NC(=O)Nc2ccc(F)cc2)n1	Nrf2 inh inconclusive
CCn1cnc2cc(NCc3ccc(N(C)C)cc3)ccc21	TGFb inhibitor 10µM, HepG2 viability 7.1µM!
COC(=O)[C@H]1C[C@@H]1[C@H](NC(=O)c1cccnc1)c1ccccc1	TGFb inhibitor inconclusive
CCCCCCCN(c1ccccc1)C1C[C@H]2CCCC(=O)N3CC[C@@H](C1)[C@@H]23 (stereo partly specified)	TGFb inhibitor 14µM (no result: Nrf2 activator, A549 viability, Nrf2 inh)
O=C(Nc1ccc(CN2CCOCC2)cc1)c1ccc(Cl)cc1	TGFb inhibitor inconclusive, Nrf2 inh inconclusive
Cc1ccc(-c2csc(NC(=O)C[n+]3cc(-c4ccccc4)n4c3CCC4)n2)cc1	TGFb inhibitor 22.4µM, Nrf2 inh inconclusive
COc1ccc(CCNC(=O)c2ccc(Br)cc2)cc1	none
CCCC(=O)N/C(N)=N/c1nc2ccccc2o1	Nrf2 inh inconclusive
Cc1cc(C(Br)(Br)Br)nc2ccccc12	TGFb inhibitor inconclusive, HepG2 viability 11µM (no result: Nrf2 activator, A549 viability, Nrf2 inh)
CC(C)C[C@H]1CN([C@@H](Cc2ccc(O)cc2)CN2CCC[C@@H]2CN2C(=S)NC[C@@H]2Cc2ccccc2)C(=S)N1CC1CCCCC1	TGFb inhibitor 11µM (no result: A549 viability, Nrf2 inh)
CCOC(=O)N1CCC(n2c(SCC(=O)Nc3ccccc3OC)nc3ccccc3c2=O)CC1	TGFb inhibitor inconclusive, Nrf2 inh 15µM (no result: A549 viability)
Cn1cc(S(=O)(=O)N2CCc3ccccc32)cc1C(=O)Nc1ccc(Cl)cc1	TGFb inhibitor inconclusive, Nrf2 inh 8.2µM
CC(=O)Nc1cc(C(=O)NCc2ccccc2Cl)ccc1Sc1ccc(F)cc1	none (no result: Nrf2 inh)
Cc1c(CC(=O)NCCCCCC(=O)O)c(=O)oc2cc3c(cc12)CCC(C)(C)O3	Nrf2 inh 10.3µM
O=C(Nc1nc(-c2ccccn2)cs1)c1ccc(F)c(S(=O)(=O)N2CCOCC2)c1	TGFb inhibitor inconclusive, A549 viability inconclusive, Nrf2 inh 8.2µM
COc1ccc(-c2ccc(C(=O)NCc3ccc(N4CCN(C)CC4)cc3)c3occc23)c(C)c1	TGFb inhibitor inconclusive, HepG2 viability 11µM (no result: A549 viability, Nrf2 inh)
C/C=C1\COC(C(=O)NCCN2CCOCC2)(C(F)(F)F)C=C1C=C(C)C (stereo unspecified)	Nrf2 inh inconclusive (no result: Nrf2 activator)
CC(Sc1nnc(NC2CC2)s1)C(=O)Nc1ccc(N2CCOCC2)cc1 (stereo unspecified)	none
CC(=O)Nc1ccc(NC(=O)C(C)OC(=O)C2CCCC2)cc1 (stereo unspecified)	none
Cc1ccc(NC(=S)N(CCCN2CCCC2)Cc2cccn2Cc2ccc(Cl)cc2)cc1C	TGFb inhibitor 17.8µM, HepG2 viability 11.2µM, A549 viability inconclusive, Nrf2 inh inconclusive
Cc1c(C(=O)N/N=C/c2cccs2)nnn1-c1nonc1N	TGFb inhibitor inconclusive, Nrf2 inh inconclusive
O=C(CSc1nc(-c2ccccc2)cn1-c1ccccc1F)Nc1ccc(F)cc1	TGFb inhibitor 14.1µM (no result: Nrf2 inh)
Cc1ccc(-c2nnc(Nc3ccccc3)c3ccccc23)cc1S(=O)(=O)NCC1CCCO1 (stereo unspecified)	Nrf2 inh inconclusive
O=C(NCc1cc(C(F)(F)F)ccc1Cl)c1cccc2c1C(=O)c1ccc(N3CCC(N4CCCCC4)CC3)cc1S2(=O)=O	TGFb inhibitor inconclusive, HepG2 viability 15.8µM (no result: A549 viability, Nrf2 inh)
CS(=O)(=O)c1ccc(CNC(=O)C2(C(F)(F)F)C/C(=C\Cc3ccccc3)CCCO2)cc1 (stereo unspecified)	TGFb inhibitor inconclusive, Nrf2 inh 18.4µM!
O=C(Nc1ccccc1)C1Cc2c(-c3ccccc3Oc3ccccc3)ccnc2O1 (stereo unspecified)	none (no result: A549 viability, Nrf2 inh)
O=C1/C(=C\c2ccco2)CCC/C1=C\c1ccco1	Nrf2 activator 10µM
O=C(CNC(=O)N1CC(=O)Nc2ccccc21)Nc1ccccc1F	none
Cc1nc2ccn(Cc3ccco3)c(=O)c2cc1C(=O)NCc1ccc(Cl)cc1	TGFb inhibitor 10µM, Nrf2 activator inconclusive, Nrf2 inh inconclusive
O=C(Cn1sc2ccccc2c1=O)Nc1ccc(Br)cc1	TGFb inhibitor inconclusive, Nrf2 activator inconclusive (no result: A549 viability, Nrf2 inh)
Cc1cc(/C=C2\Sc3ccccc3N2C)cc(C)[n+]1CC1CCCO1 (stereo unspecified)	A549 viability 4.1µM, Nrf2 inh 1.2µM
CS(=O)(=O)c1nc([N+](=O)[O-])nn1CCCc1ccccc1	TGFb inhibitor inconclusive, Nrf2 inh inconclusive
COc1cc(NC(=O)CN2c3cccc4cccc(c34)S2(=O)=O)cc(OC)c1OC	Nrf2 inh 23µM
O=C(C1CCCN(S(=O)(=O)c2ccc(Br)s2)C1)N1CCN(c2ccccc2F)CC1 (stereo unspecified)	none
